Each structure is given as a SMILES string. In all, about 63,000 compounds went through this assay and about 1,100 (1.7%) were called active. Only a selection was taken, and actives are over-represented in it overall. Results with a measured potency or affinity are listed apart. Values without a mark were called inactive. Rule as the data show it: active = cytotoxicity above about 50%; inactive = the rest.

This assay is described as follows: HPDE-C7 pancreatic duct cell viability loss – fluorescence, HTS (AID 430).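 Also: cells exposed to compound for 48 hours before viability readout; 0% = vehicle and 100% = reference cytotoxic drug.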 The note with it: HPDE-C7 pancreatic duct cells viability, at 10 µM, hits give high values.
In the case of `CSCCC(NC(=O)c1cc(CC(C)C)oc1C)C(=O)O` (configuration not stated), the cytotoxicity was -17.8%. For the compound `CC(=O)Nc1ccc(-c2cn3ccsc3n2)cc1`, the cytotoxicity is 10.2%. The value for `CC1(C)Nc2ccc(O)cc2-c2c1ssc2=S` was 67.4% (active).

Regarding `CCCCOC(=O)CSC1=C(C#N)C(c2ccc3c(c2)OCO3)CC(=O)N1` (configuration not stated), the cytotoxicity is 28.6%. The result for `COC(=O)c1c(C)n(-c2ccccc2)c2ccc(O)cc12` reads 11.1%; that for `Cc1cc(C)nc(N2CCC(CNC(=O)CCc3ccccc3)CC2)n1`, -11.3%; that for `CSc1nc(-c2ccco2)nn1C(=O)c1ccco1`, -12.1%. `Cc1ccc(C)c(N2CCN(C(=O)c3ccc(NS(=O)(=O)c4c(C)noc4C)cc3)CC2)c1`: the cytotoxicity was 41.2%. Regarding `Cc1cc2c(cc1C)NC(CC(=O)NCc1ccccc1)C(=O)N2` (configuration not stated), the cytotoxicity was 1.1%.

For `Cc1cccc(-c2nnn(CC/C(N)=N/O)n2)c1`, the cytotoxicity was 2.8%.

Take `CCOc1ccc2c(c1)N(C(=O)CN1C(=O)CCC1=O)C(C)(C)C=C2C`: the cytotoxicity is -6.5%. Regarding `Cc1nc(N)sc1-c1csc(Nc2ccccc2)n1`, the cytotoxicity was 36.2%. Turning to `CC1CCCCC1NC(=O)C1CCN(S(=O)(=O)c2ccc3c(c2)CCC(=O)N3)CC1` (configuration not stated), the cytotoxicity is -18.5%.

On to `COc1ccc2[nH]c(=O)c(CN(Cc3ccco3)C(=O)c3ccccc3)cc2c1`, for which the cytotoxicity is -8.8%. Turning to `Nc1nc(C(=O)N2CCOCC2)nn1S(=O)(=O)c1ccc(Cl)cc1`, the cytotoxicity is 2.7%. In the case of `CCc1nc2ccccc2c(C(=O)OCC(=O)NCCCN2CCCC2=O)c1C`, the cytotoxicity is -4.2%. The result for `Cc1[nH]nc2c1C1(CCN(C(=O)c3ccccc3)CC1)C(C#N)=C(N)O2` reads -19.1%. Consider `Cc1cccnc1NCC(O)COc1ccccc1` (configuration not stated), for which the cytotoxicity was -2.3%. The value for `Cc1cccc(Cn2c(SCCN3CCOCC3)nc3c2c(=O)n(C)c(=O)n3C)c1` was -7.8%; that for `CCOc1ccc(-c2[nH]ncc2Oc2ccccc2OCC)c(O)c1` was 53.9% (active); that for `CCn1cnc2c1c(=O)n(CC(=O)Nc1cc(C)on1)c(=O)n2Cc1ccccc1` was 0%. The result for `CCCn1c(CNc2ccc(Br)cc2)nc2ccccc21` reads 50.8% (active).

On to `Cn1c(Cc2ccccc2)nnc1SCC(=O)Nc1ccccc1N1CCOCC1`, for which the cytotoxicity was 2.9%. The result for `CC(C)CC(=O)Nc1ccccc1N1CCCC1` reads -9.5%; that for `C=CCOc1nc2c(c(=O)n(Cc3ccc(Cl)cc3)c(=O)n2C)n1C`, 6.6%; that for `CCOC(=O)N1CCC(NC(=O)Cn2cc3c(n2)CCC(C)C3)CC1` (configuration not stated), 6.2%. With `COc1ccc(N2CC(C(=O)NCCCN3CCOCC3)CC2=O)cc1` (configuration not stated), the cytotoxicity is 3.4%. Regarding `CCCCc1ccc(CC(=O)O)cc1`, the cytotoxicity was -6.3%. The result for `CCN(c1ccccc1)c1cc(C)nc2nc(C)nn12` reads -20.9%.

Turning to `O=C1CC(c2cccc(Cl)c2)Cc2nc(N3CCOCC3)ncc21` (configuration not stated), the cytotoxicity was -14.6%. The result for `CCOc1ccc(OC(=O)c2cccnc2)cc1` reads 4.1%. The value for `CC1=C(C(N)=O)C(c2ccccn2)n2nc(-c3ccccc3Cl)nc2N1` (configuration not stated) was 13.8%; that for `CCn1c(SCC(=O)N(C(C)C)C(C)C)nnc1-c1cc2ccccc2cc1O` was -2.4%. The value for `CC(=O)C1=C(C)OC(N)=C(C#N)C1c1ccncc1` (configuration not stated) was -7%.

Regarding `CCCS(=O)(=O)N1CCC(C(=O)NCc2ccccc2Cl)CC1`, the cytotoxicity is -9.6%. The value for `OC(Cn1cncn1)c1ccc(Cl)cc1Cl` (configuration not stated) was 1.1%; that for `Cc1ccc(S(=O)(=O)C(C#N)c2nc3ccccc3nc2N2CCCC2)cc1C` (configuration not stated) was 53.9% (active); that for `CC1CCCCN1C(=O)c1cnn2c(C(F)(F)F)cc(-c3ccco3)nc12` (configuration not stated) was -7.7%. The value for `COc1ccccc1-c1nc2n(n1)C(c1ccc(Cl)cc1)C(C(N)=O)=C(C)N2` (configuration not stated) was 5.8%; that for `CCC(C)N(C(=O)Cn1nnc2ccccc21)C(C(=O)NCc1ccco1)c1cccc(OC)c1` (configuration not stated) was -10.2%; that for `Cc1cc(NC(=O)Cn2cc(C(F)(F)F)cc(Cl)c2=O)no1` was 4.3%.

Regarding `Cc1[nH]c2ccccc2c1NC(=O)CN1CCN(c2cccc(C(F)(F)F)c2)CC1`, the cytotoxicity was 62.1% (active). As for `COc1ccc(C)cc1NC(=O)c1nnn(Cc2cc(C)ccc2C)c1N`, the cytotoxicity is 7.5%.

On to `CC1(C)OC(=O)C(=CNc2cccc(C(=O)O)c2)C(=O)O1`, for which the cytotoxicity was -20.6%. Turning to `Cc1cc(C)c2nc(C(F)(F)F)nc(N3CCN(C(=O)c4ccco4)CC3)c2c1`, the cytotoxicity was 3.3%.

Regarding `COc1cc2nc(NC(=O)c3ccccc3)[nH]c(=O)c2cc1OC`, the cytotoxicity is 13.3%. The result for `O=C1N(S(=O)(=O)c2ccccc2F)C(=O)C2(CCCC2)N1S(=O)(=O)c1ccccc1F` reads -2.1%; that for `COc1cc(C2C(C#N)=C(C)NC3=C2C(=O)CC(C)(C)C3)cc(OC)c1O` (configuration not stated), 3.7%.

On to `CCn1ncc(C2=NOC(C(=O)NCc3ccccc3)C2)c1C` (configuration not stated), for which the cytotoxicity was 54.7% (active). For the compound `CC1CC(C)CN(C(=O)c2cn(C)c3ccc(S(=O)(=O)N(C)C)cc3c2=O)C1` (configuration not stated), the cytotoxicity is 0.8%.

In the case of `O=C1NC(c2cccs2)Nc2sc3c(c21)CCCC3` (configuration not stated), the cytotoxicity is 0.6%. With `COc1ccc(OC)c2sc(NC(=O)CCS(=O)(=O)c3ccccc3)nc12`, the cytotoxicity was -0.4%. For the compound `Cc1cccc(-n2c(SCC(=O)Nc3nonc3C)nnc2-c2ccoc2C)c1`, the cytotoxicity is -16.1%. The result for `Cc1ccc(C(=O)NCc2ccc3c(c2)OCO3)cc1S(=O)(=O)N1CCOCC1` reads -5.3%. Consider `N#CC1=C(SCC(=O)NC23CC4CC(CC(C4)C2)C3)NC(=O)C(C#N)C12CCCCC2` (configuration not stated), for which the cytotoxicity was 49.7%.

Take `COc1ccc(C(C)=O)cc1COC(=O)c1ccc(S(=O)(=O)N2CCOCC2)cc1`: the cytotoxicity was 21%. As for `CCCCN(C(=O)NC(=O)Nc1c(C)cc(C)cc1C)S(C)(=O)=O`, the cytotoxicity is 4.6%. On to `NC(=O)COC(=O)c1ccc(S(=O)(=O)N2CCCCCC2)cc1`, for which the cytotoxicity is 10.2%. The result for `O=C(c1cc(-c2ccncc2)nc2ccc(Br)cc12)N1CCN(c2ccccn2)CC1` reads 12.7%; that for `CN(C)S(=O)(=O)c1ccc(C(=O)Nc2ccccn2)cc1`, 0.8%. The value for `COc1ccc(N2CC(O)=C(c3nc4ccccc4s3)C2=N)cc1` was 5.8%; that for `Oc1c(CN2CCN(c3ccccn3)CC2)cc(Cl)c2cccnc12` was 27.5%. The result for `O=C(Nc1nnc(-c2ccccc2)o1)Nc1ccccc1Cl` reads 22.1%; that for `C/C(=N\O)C1/C(=N/O)CC2C1C2(C)C` (configuration not stated), -4.3%.

As for `COc1cccc(-c2nc(CS(=O)CC(=O)NC3CC3)c(C)o2)c1` (configuration not stated), the cytotoxicity was -3%.

Turning to `COc1ccccc1S(=O)(=O)Cc1ccc(C(=O)NC(C)c2ccc3c(c2)OCCO3)o1` (configuration not stated), the cytotoxicity was -4.2%.

Consider `COc1ccc(-n2ncc3c(N4CCN(c5cc(C)ccc5C)CC4)ncnc32)cc1`, for which the cytotoxicity is 1.5%.

These data come from PubChem BioAssay AID430 (Sanford-Burnham Center for Chemical Genomics, 2006).
